From PubChem
Only some compounds are listed: those with a hit (about 4.8% of all), similar ones and a draw of the others.
hgDAF-12 ag: H. glycines DAF-12 receptor agonists, primary screen, cell-based, luminescence, HEK293, GAL4 fusion, UAS-luciferase; AID 687014, 2013; HEK293 GAL4-hgDAF12 UAS-luciferase reporter, agonist luminescence; normalized to butyrate control; activation, % at 6.8 µM; actives 1.8% (n = 370,000);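 active = activation above a cutoff set at the mean of all screened compounds plus 3 SD, cut at about 10% in these data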;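 note: 0% = DMSO wells and 100% = sodium butyrate wells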
DAX1 inh-1: DAX1 (NR0B1) inhibitors, primary screen, cell-based, HEK293, Gal4-DAX1, luciferase luminescence; HEK293 Gal4-DAX1 luciferase reporter; inhibition, % at 6.75 µM; actives 0.99% (n = 340,000);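 active = inhibition above the mean over all tested compounds plus 3 SD, cut at about 4.2% in these data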;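 note: 0% = DAX1-transfected cells with DMSO and 100% = empty-vector control cells with DMSO; inhibition shows as a rise in luminescence from relieved DAX1 repression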
Target sequence (P51843 207-470 limits assumed): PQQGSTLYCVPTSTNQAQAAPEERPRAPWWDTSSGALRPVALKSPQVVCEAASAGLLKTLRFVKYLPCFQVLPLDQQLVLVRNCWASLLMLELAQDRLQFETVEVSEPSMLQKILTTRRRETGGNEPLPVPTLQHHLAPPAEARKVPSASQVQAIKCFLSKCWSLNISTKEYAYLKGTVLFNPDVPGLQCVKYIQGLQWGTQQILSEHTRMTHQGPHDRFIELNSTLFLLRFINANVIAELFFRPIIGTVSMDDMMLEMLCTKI
DAX1 inh-2: DAX1 (NR0B1) inhibitors on StAR promoter, primary screen, cell-based, luminescence, SF-1 (NR5A1), full-length DAX-1; HEK293T StAR-luciferase reporter, SF-1/DAX-1 repression relief; inhibition, % at 6.8 µM; actives 1.1% (n = 370,000);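 active = inhibition above the mean over all tested compounds plus 3 SD, cut at about 3.6% in these data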;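 note: 0% = DAX-1 cells with DMSO and 100% = cells lacking DAX-1 with DMSO; higher inhibition means more luminescence from relief of DAX-1 repression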
SMARCA2 activ: SMARCA2 (BRM) function activators, primary screen, cell-based, luminescence, high throughput. MG213 cells, MMTV-luciferase reporter, dexamethasone, overnight. activation, % at 9.1 µM. actives 1% (n = 370,000); in the data active = activation above about 7.8%;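 note: 0% = vehicle wells and 100% = reference activator wells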
hcDAF-12 act: H. contortus DAF-12 nuclear receptor activators, primary screen, cell-based, luminescence, HEK293, lit1-tk-luc reporter | HEK293 hcDAF-12 lit1-tk-luc reporter; 0% DMSO, 100% Δ7-dafachronic acid | activation, % at 6.8 µM | actives 1.4% (n = 370,000) | AID 652067, 2013;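 active = activation above the mean of all tested compounds plus 3 SD, cut at about 5.5% in these data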;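 note: 100% = response to 3 µM Δ7-dafachronic acid high control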
ssDAF12 agonist: S. stercoralis DAF-12 nuclear receptor activators, primary screen, cell-based, luminescence, HEK293, GRIP1 co-expression, lit1-tk-luc; Nuclear hormone receptor DAF-12 (Strongyloides stercoralis); HEK293 ssDAF-12/GRIP1 lit1-tk-luc reporter; % of 3 µM dafachronic acid response; activation, % at 6.8 µM; actives 1% (n = 370,000); AID 652126, 2013;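 active = activation above the mean over all tested compounds plus 3 SD, cut at about 0.9% in these data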;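 note: 0% = DMSO-only wells and 100% = 3 µM delta7-dafachronic acid wells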
Starred values were filed as active, the others as inactive.

Screening O=C(O)CN1C(=O)C2C3CCC(C3)C2C1=O (stereo not drawn) returned hgDAF-12 ag -2.7, DAX1 inh-1 1.3, DAX1 inh-2 -0.4, SMARCA2 activ -7.9, hcDAF-12 act -0.6 and ssDAF12 agonist -1.2.
O=C(COc1ccccc1Cl)Nc1cccnc1 was read as hgDAF-12 ag 11.7*, DAX1 inh-1 3.7, DAX1 inh-2 2.7, SMARCA2 activ -0.2, hcDAF-12 act 2.0 and ssDAF12 agonist -0.6.
Screening Cc1ccc(CNC(=O)CNC(=O)[C@@H]2Cc3ccccc3CN2C(=O)OC(C)(C)C)cc1 returned hgDAF-12 ag 4.6, DAX1 inh-1 1.2, DAX1 inh-2 0.0, SMARCA2 activ -2.1, hcDAF-12 act -1.4 and ssDAF12 agonist -1.5.
`COC(=O)[C@]12C[C@H](CC(=O)N3CCOCC3)C(=O)N(CCc3ccc(OC)c(OC)c3)C1=C[C@H](C(C)C)O[C@@H]2C1CC1` gave hgDAF-12 ag -0.4, DAX1 inh-2 0.1, SMARCA2 activ -1.1, hcDAF-12 act -1.6 and ssDAF12 agonist -1.7.
O=C(N/N=C/c1cc2c(cc1Br)OCO2)c1c[nH]c2ccccc12 was read as hgDAF-12 ag 10.5*, DAX1 inh-1 5.4*, DAX1 inh-2 0.8, SMARCA2 activ -0.8, hcDAF-12 act 4.1 and ssDAF12 agonist 0.2.
CCN(C)C1CN(Cc2cn(Cc3cccc(Cl)c3)nn2)S(=O)(=O)C1 (stereo not drawn) was read as hgDAF-12 ag 0.9, DAX1 inh-2 3.0, SMARCA2 activ -3.9, hcDAF-12 act 0.7 and ssDAF12 agonist -0.6.
For O=C1NC(=O)c2c(Br)c(Br)c(Br)c(Br)c21 the results were hgDAF-12 ag 2.0, DAX1 inh-1 1.3, DAX1 inh-2 -0.1, SMARCA2 activ -4.9, hcDAF-12 act 1.4 and ssDAF12 agonist 1.0*.
C[C@H]1CN([C@@H](C)CO)C(=O)c2cc(NC(=O)Cc3ccccc3)ccc2O[C@H]1CN(C)Cc1ccccc1 was read as hgDAF-12 ag -0.9, DAX1 inh-1 2.2, DAX1 inh-2 0.6, SMARCA2 activ 0.7, hcDAF-12 act -1.2 and ssDAF12 agonist -0.7.
COc1ccc2oc(=O)c(-c3nc4ccccc4o3)cc2c1 was read as hgDAF-12 ag 3.0, DAX1 inh-1 1.6, DAX1 inh-2 0.2, SMARCA2 activ 6.8, hcDAF-12 act -0.1 and ssDAF12 agonist -0.2.
For COc1ccc(CC(=O)NCC2CCCN(Cc3cc(OC)cc(OC)c3)C2)cc1 (stereo not drawn) the results were hgDAF-12 ag 1.9, DAX1 inh-1 -0.5, DAX1 inh-2 -0.2, SMARCA2 activ -4.7, hcDAF-12 act -0.2 and ssDAF12 agonist -0.9.
For CC(=O)c1cnc(Nc2ccc(C)cc2)s1 the results were hgDAF-12 ag 9.1, DAX1 inh-1 4.7*, DAX1 inh-2 1.8, SMARCA2 activ 0.5, hcDAF-12 act 0.8 and ssDAF12 agonist -1.3.
Screening COc1ccc(/C(C)=N/NC(=O)Cn2nc([N+](=O)[O-])cc2C)cc1 returned hgDAF-12 ag 5.0, DAX1 inh-1 4.5*, DAX1 inh-2 0.0, SMARCA2 activ -2.0, hcDAF-12 act -0.1 and ssDAF12 agonist -1.6.
CC(C)(C)NC(=O)CN(C(=O)C(=O)Nc1ccc2c(c1)OCCO2)N1CCOCC1 was read as hgDAF-12 ag -0.1, DAX1 inh-1 1.3, DAX1 inh-2 -0.6, SMARCA2 activ -1.7, hcDAF-12 act -1.5 and ssDAF12 agonist -1.2.
For O=C(N/N=C/c1ccccc1OC(=O)c1ccc2c(c1)OCO2)c1cccc(F)c1 the results were hgDAF-12 ag 4.7, DAX1 inh-1 2.0, DAX1 inh-2 0.1, SMARCA2 activ 5.3, hcDAF-12 act -1.2 and ssDAF12 agonist -1.2.
`O=C(O)c1ccc(C=NNC(=O)c2ccccc2NS(=O)(=O)c2cccs2)cc1` gave hgDAF-12 ag -1.9, DAX1 inh-1 2.4, DAX1 inh-2 3.7*, SMARCA2 activ -1.8, hcDAF-12 act -0.9 and ssDAF12 agonist -1.4.
Screening C=CCN(C(=O)c1csnn1)C(C(=O)NC1CCCCC1)c1ccc(F)cc1 (stereo not drawn) returned hgDAF-12 ag 0.4, DAX1 inh-1 -0.8, DAX1 inh-2 -0.2, SMARCA2 activ -1.9, hcDAF-12 act -0.4 and ssDAF12 agonist -1.7.
Screening COc1ccccc1-c1cc(-c2cc(Cl)ccc2O)n[nH]1 returned hgDAF-12 ag 2.6, DAX1 inh-1 0.3, DAX1 inh-2 -0.3, SMARCA2 activ -2.5, hcDAF-12 act 1.9 and ssDAF12 agonist -1.4.
Screening COc1ccc(C(=O)Nc2ccc(Nc3ccccc3)cc2)cc1[N+](=O)[O-] returned hgDAF-12 ag -2.8, DAX1 inh-1 -1.6, DAX1 inh-2 -1.0, SMARCA2 activ -0.9, hcDAF-12 act -2.0 and ssDAF12 agonist -1.7.
For O=C(Nc1ccnn1C1CCN(C(=O)c2cnsn2)CC1)c1cccc(F)c1 the results were hgDAF-12 ag 6.0, DAX1 inh-1 0.8, DAX1 inh-2 2.1, SMARCA2 activ 0.6, hcDAF-12 act -2.1 and ssDAF12 agonist -1.1.
`CN(C)C(=O)c1nc2ccccc2s1` gave hgDAF-12 ag 4.6, DAX1 inh-1 1.7, DAX1 inh-2 0.6, SMARCA2 activ 2.1, hcDAF-12 act 6.5* and ssDAF12 agonist 0.3.
Screening O=C(N/N=C/c1cc(Cl)ccc1O)c1ccccc1Br returned hgDAF-12 ag -4.2, DAX1 inh-1 -2.4, DAX1 inh-2 -0.2, SMARCA2 activ 1.1, hcDAF-12 act -2.9 and ssDAF12 agonist 1.5*.
Screening Cc1ccc(CCNC(=O)CC2Oc3ccc(C)cc3NC2=O)cc1 (stereo not drawn) returned hgDAF-12 ag 2.5, DAX1 inh-1 10.7*, DAX1 inh-2 0.6, SMARCA2 activ 0.4, hcDAF-12 act -0.5 and ssDAF12 agonist -1.0.
O=C(O)Cn1nnc(-c2ccccc2)c1COc1ccccc1 was read as hgDAF-12 ag 0.9, DAX1 inh-2 2.1, SMARCA2 activ -1.1, hcDAF-12 act -1.0 and ssDAF12 agonist -1.6.
For Nc1c(Cl)cc(C2=NCCn3nc4cc([N+](=O)[O-])ccc4c32)cc1Cl the results were hgDAF-12 ag -0.5, DAX1 inh-1 0.8, DAX1 inh-2 -0.4, SMARCA2 activ 0.8, hcDAF-12 act 5.8* and ssDAF12 agonist 0.1.
